# “And” between values parts separate entries of the source, which are not always exact repeats. Equal entries are not always repeated. Inconclusive results are not listed. The source made the active and inactive calls. Unless noted, calls follow the shape of the full dose curve.
# Tests used:
# [1] = target: Vitamin D3 receptor (Homo sapiens) (UniProt P11473); test: qHTS assay for small molecule agonists of vitamin D receptor signaling (AID 588543);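 also: 0% = DMSO basal and 100% = reference agonist control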
# Summary of the method: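 Reporter cells (HEK293T, VDR-UAS-bla) were seeded in medium with 2% charcoal-stripped serum and incubated 5 h, then compounds in concentration series were added for 16 h at 37 °C. Stimulation was scaled between DMSO basal and 50 nM 1α,25-dihydroxyvitamin D3.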
# [2] = qHTS assay for small molecule agonists of the antioxidant response element (ARE) signaling pathway (AID 651741; active = well fitted activation curve with a large enough effect in the signal ratio; the % refers to the signal ratio; also: potency is read from the fitted curve at half-maximal effect)
# Summary of the method: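 HepG2 ARE-bla cells plated at 2,000 cells/well and incubated 5 h at 37 C/5% CO2 received 23 nL compound in DMSO. After 16 h at 37 C, LiveBLAzer B/G FRET substrate was applied for 2 h at room temperature and fluorescence read.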
# [3] = qHTS assay for small molecule activators of the p53 signaling pathway (AID 651743; active = well fitted activation curve with a large enough effect in the signal ratio, not every such curve was filed as active; the % refers to the signal ratio; also: potency is read from the fitted curve at half-maximal effect; as to activation: series mostly up to about 92 µM; % of control where 0% means no effect); details: HCT-116 p53RE-bla, beta-lactamase FRET ratio, 16 h; activation: stronger effect = higher value
# Summary of the method: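 HCT-116 p53RE-bla, 4,000 cells/well; 5 h settle; cpd/DMSO 16 h, 37 C; LiveBLAzer B/G 2 h RT; fluorescence intensity.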
# [4] = qHTS assay for small molecule activators of the nuclear factor-kappa B (NF-kB) signaling pathway (AID 651749; active = well fitted activation curve with a large enough effect in the signal ratio; the % refers to the signal ratio; also: series mostly up to about 77 µM; % of control where 0% means no effect); details: NF-kB-bla ME-180 cells, beta-lactamase FRET ratio, 16 h; stronger effect = higher value
# Summary of the method: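 Incubation lasted 16 hr at 37C in 5% CO2 after 23 nL compound addition to ME-180 NF-kB-bla cells. Activation appears as beta-lactamase-mediated FRET loss.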
# [5] = target: 3',5'-cyclic-AMP phosphodiesterase 4B (Homo sapiens) (UniProt Q07343); test: qHTS Assay for Inhibitors of PDE-IV (AID 607; active = well fitted activation curve with a large enough effect in the main read-out, with a control signal flat, not every such curve was filed as active; also: % of control where 0% means no effect)
# Summary of the method: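 The readout is membrane depolarisation from a cAMP-sensing CNG channel, detected with a potential dye at ex 535/em 590. Cells were HEK293-derived (endogenous PDE-IV) at 1000 cells/well, titrated up to 22.9 uM final.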
# [6] = target: Bile acid receptor (Homo sapiens) (UniProt Q96RI1); test: qHTS assay for small molecule antagonists of farnesoid X receptor signaling (AID 588526); also: % is scaled to controls: 0 for no effect and ±100 for the full control effect
# Summary of the method: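 Antagonist mode: titrated compounds tested against chenodeoxycholic acid stimulation (normalized to 50 uM CDCA and DMSO) in GeneBLAzer HEK293T cells for 16 h. Beta-lactamase read by CCF4 fluorescence; IC50 from Hill fits.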
# [7] = qHTS assay for small molecule agonists of retinoid X receptor alpha signaling (AID 588544); details: HEK293T RXRa-UAS-bla, beta-lactamase reporter, 18 h; 530 nm emission
# [8] = qHTS assay for small molecule antagonists of peroxisome proliferator-activated receptor delta signaling (AID 588535; active = well fitted inhibition curve with a large enough effect in the signal ratio, with a control signal flat, not every such curve was filed as active; the % refers to the signal ratio;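 as to max response: cells co-treated with a PPAR-delta agonist as stimulator during compound exposure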); details: HEK293T PPARd-UAS-bla, beta-lactamase FRET ratio, 18 h; 460 nm channel
# Summary of the method: (§1)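 Cells were seeded at 4000 per well in assay medium containing 2% charcoal/dextran FBS and held 5 hrs at 37 C. Compounds were then added for 18 hrs. CCF4 substrate was applied for 2 hrs at room temperature before fluorescence reading.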
# [9] = target: Peroxisome proliferator-activated receptor delta (Homo sapiens) (UniProt Q03181); test: as above
# Summary of the method: as §1
# [10] = target: Peroxisome proliferator-activated receptor gamma (Homo sapiens) (UniProt P37231); test: qHTS assay for small molecule agonists of peroxisome proliferator-activated receptor gamma signaling (AID 588536; active = well fitted curve in the direction sought with a large enough effect in the signal ratio, with a control signal flat, not every such curve was filed as active; the % refers to the signal ratio;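 also: 0% = DMSO basal wells and 100% = rosiglitazone at 2 µM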)
# Summary of the method: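 Test agents, titrated, stimulated HEK293 UAS-bla cells overnight (16 h, 37 C). Substrate CCF4 was then added for two hours at room temperature before fluorescence reading.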
# [11] = target: Peroxisome proliferator-activated receptor gamma (Homo sapiens) (UniProt P37231); test: qHTS assay for small molecule antagonists of peroxisome proliferator-activated receptor gamma signaling (AID 588537; active = well fitted inhibition curve with a large enough effect in the signal ratio, with a control signal flat, not every such curve was filed as active; the % refers to the signal ratio;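 also: reporter cells co-stimulated with 50 nM rosiglitazone agonist during compound treatment; % of control where 0% means no effect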)
# Summary of the method: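 Step one: plate 3000 HEK293 UAS-bla cells per well in medium with 1% stripped serum and hold 6-6.5 h at 37 C. Step two: add compound and 50 nM agonist for 16 h. Step three: CCF4 loading, fluorescence read.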
# [12] = target: Vitamin D3 receptor (Homo sapiens) (UniProt P11473); test: qHTS assay for small molecule antagonists of vitamin D receptor signaling (AID 588541); also: potency is read from the fitted curve at half-maximal effect
# Summary of the method: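 VDR-UAS-bla HEK293T cells in 2% charcoal-stripped FBS were stimulated with 1-alpha,25-dihydroxyvitamin D3 (3 nM final) plus compound for 16 h at 37 C. The beta-lactamase CCF4 readout was normalized to 50 nM agonist and DMSO, and Hill fits gave IC50.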
# [13] = qHTS assay for small molecule antagonists of retinoid X receptor alpha signaling (AID 588546; active = well fitted inhibition curve with a large enough effect in the signal ratio, with a control signal flat, not every such curve was filed as active; the % refers to the signal ratio; also: potency is read from the fitted curve at half-maximal effect;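 as to max response: cells stimulated with 9-cis-retinoic acid as agonist; % is scaled to controls: 0 for no effect and ±100 for the full control effect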); details: HEK293T RXRa-UAS-bla, beta-lactamase ratio, antagonist mode; measured here: W530 green channel, cytotoxicity proxy
# Summary of the method: (§2)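 Beta-lactamase reporter inhibition, read as CCF4 fluorescence ratio (ex 405, em 460/530 nm) after 2 h at RT. HEK293T UAS-bla cells, 2500/well, were stimulated with 9-cis-RA at 500 or 100 nM final alongside test compound for 18 h at 37 C.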
# [14] = target: Retinoic acid receptor RXR-alpha (Homo sapiens) (UniProt P19793); test: as above; details: HEK293T RXRa-UAS-bla, beta-lactamase ratio, antagonist mode
# Summary of the method: as §2
# [15] = target: Estrogen receptor (Homo sapiens) (UniProt P03372); test: qHTS assay for small molecule agonists of estrogen receptor alpha signaling (AID 588514);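 also: 0% = vehicle only and 100% = reference agonist; nearly all actives have a fitted effect of over 70% in size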
# Summary of the method: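 ER-alpha-UAS-bla GripTite HEK 293 cells in medium with 2% charcoal/dextran-treated FBS were treated with compound titrations at 37 C for 18 hrs; beta-lactamase reporter read by CCF4 fluorescence after 2 hrs at RT.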
# [16] = target: Glucocorticoid receptor (Homo sapiens) (UniProt P04150); test: qHTS assay for small molecule agonists of glucocorticoid receptor signaling (AID 588532; active = well fitted curve in the direction sought with a large enough effect in the signal ratio, with a control signal flat; the % refers to the signal ratio;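 also: 100% = dexamethasone at 0.1 µM and 0% = DMSO only wells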); details: HeLa MMTV-bla, beta-lactamase ratio, agonist, 18 h; stronger effect = higher value; percent of dexamethasone control, DMSO zero
# Summary of the method: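 HeLa GRE-bla reporter cells; 18 h compound exposure at 37 C; 2 h CCF4 loading at room temperature; fluorescence at 460 and 530 nm; EC50 by Hill equation.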
# [17] = qHTS assay to identify small molecules that stimulate interleukin-8 (IL-8) secretion (AID 651758; active = well fitted activation curve with a large enough effect in the signal ratio; the % refers to the signal ratio; also: 0% is about no effect)
# Summary of the method: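 THP-1 cells (2000/well) exposed to compound 16 h at 37 C; secreted IL-8 then detected by HTRF with cryptate- and XL665-labelled anti-IL-8 antibody pair after 1-3 h at room temperature.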
# [18] = target: Glucocorticoid receptor (Homo sapiens) (UniProt P04150); test: qHTS assay for small molecule antagonists of glucocorticoid receptor signaling (AID 588533; active = well fitted inhibition curve with a large enough effect in the signal ratio, with a control signal flat, not every such curve was filed as active; the % refers to the signal ratio; also: potency is read from the fitted curve at half-maximal effect)
# Summary of the method: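 Antagonist-mode qHTS: compound titrations added to GRE-bla HeLa cells, then dexamethasone 2 nM final; 18 h, 37 C. CCF4 FRET fluorescence normalized to dexamethasone and DMSO; IC50 from Hill fit.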
# [19] = target: Tumor necrosis factor (Homo sapiens) (UniProt P01375); test: qHTS assay to identify small molecules that stimulate Tumor Necrosis Factor-alpha (TNF-alpha) secretion (AID 651757; active = well fitted curve in the direction sought with a large enough effect in the signal ratio; the % refers to the signal ratio; also: 0% is about no effect)
# Summary of the method: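 THP-1 cells were exposed to compounds for 17 hrs at 37 C, after which secreted TNF-alpha was measured by homogeneous HTRF (TR-FRET) using cryptate- and XL665-labeled anti-TNF-alpha antibodies, read after 3 hr at room temperature.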
# Retinoic acid receptor RXR-alpha (Homo sapiens), sequence (P19793 whole entry, looked up): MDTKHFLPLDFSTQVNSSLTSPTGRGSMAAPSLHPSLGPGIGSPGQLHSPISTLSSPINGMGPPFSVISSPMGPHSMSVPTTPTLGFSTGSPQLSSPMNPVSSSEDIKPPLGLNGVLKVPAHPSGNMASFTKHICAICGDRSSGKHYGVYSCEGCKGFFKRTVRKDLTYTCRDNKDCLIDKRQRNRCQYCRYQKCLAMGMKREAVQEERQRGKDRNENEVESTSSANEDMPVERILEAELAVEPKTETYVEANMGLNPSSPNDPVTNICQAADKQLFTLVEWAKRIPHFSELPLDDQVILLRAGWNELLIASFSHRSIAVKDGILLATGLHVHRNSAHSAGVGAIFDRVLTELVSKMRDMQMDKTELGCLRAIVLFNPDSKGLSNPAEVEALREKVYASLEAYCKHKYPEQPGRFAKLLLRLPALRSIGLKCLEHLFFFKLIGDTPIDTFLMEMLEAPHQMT
# Tumor necrosis factor (Homo sapiens), sequence (P01375 whole entry, looked up): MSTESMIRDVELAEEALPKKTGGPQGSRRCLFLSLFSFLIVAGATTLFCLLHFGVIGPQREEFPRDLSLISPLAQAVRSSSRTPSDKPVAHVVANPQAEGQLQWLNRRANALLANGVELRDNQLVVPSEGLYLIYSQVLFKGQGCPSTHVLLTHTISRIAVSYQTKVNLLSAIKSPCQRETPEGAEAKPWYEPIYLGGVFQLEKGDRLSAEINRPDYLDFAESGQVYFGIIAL
# Glucocorticoid receptor (Homo sapiens), sequence (P04150 whole entry, looked up): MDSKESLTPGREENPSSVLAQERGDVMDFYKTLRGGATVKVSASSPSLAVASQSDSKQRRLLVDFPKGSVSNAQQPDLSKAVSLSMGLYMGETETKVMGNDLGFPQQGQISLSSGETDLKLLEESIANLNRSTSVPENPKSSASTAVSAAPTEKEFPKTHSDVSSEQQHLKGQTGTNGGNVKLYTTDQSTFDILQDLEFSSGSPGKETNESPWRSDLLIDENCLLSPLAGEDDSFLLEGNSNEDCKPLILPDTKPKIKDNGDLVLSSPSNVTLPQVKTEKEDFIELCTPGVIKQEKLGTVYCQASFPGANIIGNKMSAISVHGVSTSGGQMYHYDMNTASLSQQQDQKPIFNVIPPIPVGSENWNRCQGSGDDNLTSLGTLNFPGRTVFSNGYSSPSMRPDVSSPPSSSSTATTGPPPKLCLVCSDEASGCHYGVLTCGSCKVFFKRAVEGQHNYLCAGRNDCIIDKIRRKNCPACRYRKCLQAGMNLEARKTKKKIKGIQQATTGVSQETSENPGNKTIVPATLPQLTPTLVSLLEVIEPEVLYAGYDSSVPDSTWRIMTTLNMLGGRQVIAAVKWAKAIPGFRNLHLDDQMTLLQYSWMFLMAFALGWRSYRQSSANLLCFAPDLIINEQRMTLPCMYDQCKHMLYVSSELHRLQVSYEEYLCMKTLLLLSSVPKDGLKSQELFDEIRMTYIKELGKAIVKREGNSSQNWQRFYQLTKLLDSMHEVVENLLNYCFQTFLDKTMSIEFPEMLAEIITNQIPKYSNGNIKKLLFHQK
# Vitamin D3 receptor (Homo sapiens), sequence (P11473 whole entry, looked up): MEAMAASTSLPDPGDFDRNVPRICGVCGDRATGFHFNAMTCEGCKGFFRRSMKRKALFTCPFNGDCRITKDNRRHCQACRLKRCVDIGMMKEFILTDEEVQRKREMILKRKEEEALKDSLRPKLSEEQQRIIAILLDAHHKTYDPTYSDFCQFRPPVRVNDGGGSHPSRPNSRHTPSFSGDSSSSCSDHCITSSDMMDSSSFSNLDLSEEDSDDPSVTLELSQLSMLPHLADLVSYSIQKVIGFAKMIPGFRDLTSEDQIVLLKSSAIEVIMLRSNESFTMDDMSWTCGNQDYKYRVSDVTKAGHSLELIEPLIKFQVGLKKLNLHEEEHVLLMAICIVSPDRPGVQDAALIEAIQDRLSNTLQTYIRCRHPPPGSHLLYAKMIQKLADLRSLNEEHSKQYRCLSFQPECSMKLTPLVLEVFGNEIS
# 3',5'-cyclic-AMP phosphodiesterase 4B (Homo sapiens), sequence (Q07343 whole entry, looked up): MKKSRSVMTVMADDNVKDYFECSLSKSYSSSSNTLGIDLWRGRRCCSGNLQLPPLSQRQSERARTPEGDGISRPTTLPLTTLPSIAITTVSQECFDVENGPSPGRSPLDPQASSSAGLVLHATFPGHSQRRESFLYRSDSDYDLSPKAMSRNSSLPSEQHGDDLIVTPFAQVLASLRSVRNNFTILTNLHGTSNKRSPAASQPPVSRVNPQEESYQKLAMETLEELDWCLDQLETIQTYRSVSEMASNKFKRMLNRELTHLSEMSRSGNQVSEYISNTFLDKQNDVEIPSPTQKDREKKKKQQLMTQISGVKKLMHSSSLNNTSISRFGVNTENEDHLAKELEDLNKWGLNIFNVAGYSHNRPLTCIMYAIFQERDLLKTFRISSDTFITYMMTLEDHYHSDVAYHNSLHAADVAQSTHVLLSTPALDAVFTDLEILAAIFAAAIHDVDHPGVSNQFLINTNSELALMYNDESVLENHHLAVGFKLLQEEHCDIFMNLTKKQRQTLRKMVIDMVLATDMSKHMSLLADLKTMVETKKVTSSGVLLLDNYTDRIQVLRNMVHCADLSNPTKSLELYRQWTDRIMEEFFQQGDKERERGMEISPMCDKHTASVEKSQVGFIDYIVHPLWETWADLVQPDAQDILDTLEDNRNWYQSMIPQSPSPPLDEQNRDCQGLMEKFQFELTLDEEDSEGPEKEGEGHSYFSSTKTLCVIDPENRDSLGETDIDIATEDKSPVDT
# Peroxisome proliferator-activated receptor gamma (Homo sapiens), sequence (P37231 whole entry, looked up): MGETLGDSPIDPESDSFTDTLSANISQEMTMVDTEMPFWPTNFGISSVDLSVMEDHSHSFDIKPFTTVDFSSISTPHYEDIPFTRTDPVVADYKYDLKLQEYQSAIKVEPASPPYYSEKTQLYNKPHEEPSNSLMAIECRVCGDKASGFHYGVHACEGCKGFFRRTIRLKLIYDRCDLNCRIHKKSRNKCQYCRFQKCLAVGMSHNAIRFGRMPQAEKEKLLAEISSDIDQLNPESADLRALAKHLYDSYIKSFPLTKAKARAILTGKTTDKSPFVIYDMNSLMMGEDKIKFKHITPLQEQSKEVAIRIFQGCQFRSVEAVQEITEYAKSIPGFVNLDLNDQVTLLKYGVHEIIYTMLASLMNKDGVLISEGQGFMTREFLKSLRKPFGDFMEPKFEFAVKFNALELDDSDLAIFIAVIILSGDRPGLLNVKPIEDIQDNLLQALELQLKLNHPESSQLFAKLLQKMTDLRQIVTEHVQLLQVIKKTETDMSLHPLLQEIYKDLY
# Peroxisome proliferator-activated receptor delta (Homo sapiens), sequence (Q03181 whole entry, looked up): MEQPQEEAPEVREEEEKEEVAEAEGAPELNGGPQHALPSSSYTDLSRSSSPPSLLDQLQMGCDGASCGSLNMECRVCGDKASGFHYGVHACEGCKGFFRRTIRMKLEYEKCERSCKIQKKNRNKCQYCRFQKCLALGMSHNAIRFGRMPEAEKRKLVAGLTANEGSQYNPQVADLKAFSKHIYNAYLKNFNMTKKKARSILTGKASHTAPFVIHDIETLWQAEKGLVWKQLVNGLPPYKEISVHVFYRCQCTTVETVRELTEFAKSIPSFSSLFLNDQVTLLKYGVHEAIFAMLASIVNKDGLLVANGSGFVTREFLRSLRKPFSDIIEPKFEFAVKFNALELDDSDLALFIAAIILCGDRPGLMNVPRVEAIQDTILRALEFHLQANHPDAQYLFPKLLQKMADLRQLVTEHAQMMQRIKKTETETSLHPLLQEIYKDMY
# Bile acid receptor (Homo sapiens), sequence (Q96RI1 whole entry, looked up): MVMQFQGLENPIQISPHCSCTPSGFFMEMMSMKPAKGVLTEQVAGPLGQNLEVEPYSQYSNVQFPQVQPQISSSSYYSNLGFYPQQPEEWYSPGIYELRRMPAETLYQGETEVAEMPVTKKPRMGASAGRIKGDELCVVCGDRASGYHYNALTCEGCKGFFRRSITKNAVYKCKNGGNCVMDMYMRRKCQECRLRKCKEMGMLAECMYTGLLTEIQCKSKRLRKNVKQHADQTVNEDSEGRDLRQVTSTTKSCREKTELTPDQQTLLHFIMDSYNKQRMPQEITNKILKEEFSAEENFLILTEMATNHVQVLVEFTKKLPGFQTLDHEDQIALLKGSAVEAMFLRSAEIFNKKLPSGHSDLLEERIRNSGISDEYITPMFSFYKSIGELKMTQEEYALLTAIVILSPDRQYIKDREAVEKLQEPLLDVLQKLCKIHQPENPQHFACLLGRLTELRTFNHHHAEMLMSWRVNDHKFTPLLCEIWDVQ
# Estrogen receptor (Homo sapiens), sequence (P03372 whole entry, looked up): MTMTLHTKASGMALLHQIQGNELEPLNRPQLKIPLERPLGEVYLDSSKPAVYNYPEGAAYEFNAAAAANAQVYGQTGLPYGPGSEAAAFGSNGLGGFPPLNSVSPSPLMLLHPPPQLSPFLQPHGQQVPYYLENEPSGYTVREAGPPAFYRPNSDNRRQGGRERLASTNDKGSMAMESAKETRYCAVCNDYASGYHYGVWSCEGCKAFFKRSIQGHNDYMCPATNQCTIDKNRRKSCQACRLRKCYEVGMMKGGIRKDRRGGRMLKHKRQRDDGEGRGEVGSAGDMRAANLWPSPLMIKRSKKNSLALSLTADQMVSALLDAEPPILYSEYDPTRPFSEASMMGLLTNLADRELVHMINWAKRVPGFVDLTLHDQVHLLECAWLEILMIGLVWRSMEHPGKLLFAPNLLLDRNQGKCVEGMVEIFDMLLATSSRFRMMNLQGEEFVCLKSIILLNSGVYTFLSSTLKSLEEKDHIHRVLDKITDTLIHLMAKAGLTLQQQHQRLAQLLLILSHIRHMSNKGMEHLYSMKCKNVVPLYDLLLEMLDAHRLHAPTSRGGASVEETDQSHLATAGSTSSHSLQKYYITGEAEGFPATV
smiles,measurement,setting,value
CNc1ccc(O)cc1,outcome,[1],inactive
same,Potency,[2],13.3 µM (active)
same,activation,[3],-13.4% (inactive)
same,activation,[4],-0.994% (inactive)
COc1cc2c(c(OC)c1OC)-c1ccc(OC)c(=O)cc1[C@H](NC(C)=O)CC2,Potency,[5],inactive
c1ccc2c(c1)ccc1cc3c(ccc4ccccc43)cc12,Potency,[6],inactive
same,max response,[7],-11.8%
CN(C)c1ccc(C2(c3ccc(N(C)C)cc3)OC(=O)c3cc(N(C)C)ccc32)cc1,max response,[8],-30.7%
same,outcome,[9],inactive
same,outcome,[10],inactive
same,Potency,[11],inactive
same,Potency,[12],inactive
same,max response,[13],-30.3%
same,max response,[14],32.7% (inactive)
same,Potency,[3],50.1 µM (active)
O=C1OC2(c3cc(Br)c(O)c(Br)c3Oc3c2cc(Br)c(O)c3Br)c2c(Cl)c(Cl)c(Cl)c(Cl)c21,outcome,[15],inactive
same,activation,[16],0.908% (inactive)
same,outcome,[10],inactive
same,Potency,[12],inactive
same,max response,[13],20.8%
same,max response,[14],7.11% (inactive)
same,Potency,[2],66.8 µM (active)
same,outcome,[17],inactive
O=Cc1ccc(Cl)c(Cl)c1,activation,[16],-2.24% (inactive)
same,Potency,[18],inactive
same,max response,[8],20.6%
same,outcome,[9],inactive
same,outcome,[10],inactive
same,Potency,[12],inactive
same,outcome,[1],inactive
same,max response,[7],2.17%
same,activation,[3],-1.08% (inactive)
same,activation,[4],-0.954% (inactive)
same,outcome,[19],inactive
CCC(C)Nc1ccc(NC(C)CC)cc1 (stereo unspecified),activation,[16],1.29% (inactive) and -5.53% (inactive)
same,Potency,[18],35.5 µM (active)
same,Potency,[12],6.31 µM (active)
same,outcome,[1],inactive
same,max response,[13],-40%
same,Potency,[14],28.2 µM (active)
C/C=C1\C(=O)C[C@H]2[C@@H]3CCC4=CC(=O)CC[C@]4(C)[C@H]3CC[C@]12C,Potency,[2],2.98 µM (active)
same,activation,[4],-4.79% (inactive)
same,outcome,[19],inactive
Oc1ccc2cc(SSc3ccc4cc(O)ccc4c3)ccc2c1,Potency,[2],13.3 µM (active)
same,activation,[4],0.682% (inactive)
same,outcome,[19],inactive

# From PubChem BioAssay (NCATS)
